Assay outcomes as filed in PubChem BioAssay.
FMDV antiviral = blocks foot and mouth disease virus; FMDV antiviral cell-based qHTS; Potency, µM (series often up to 57.9 µM), without a hit: at the highest dose activity change, negative = inhibition, actives largely listed as inhibitors; actives 1.2% (n = 410,000); AID 1159524; calls by dose curve; tested in HEK293T cells; note: read-out not given here; nearly all actives have a fitted effect of over 45% in size
Vaccinia Venus = inhibitors of vaccinia virus (Venus reporter); Vaccinia virus Venus reporter expression, fluorescence; Potency, µM (titrated, usually from 36.5 µM), for the others: top-dose activity change, negative = inhibition, actives largely listed as inhibitors; actives 0.46% (n = 330,000); calls by dose curve; tested in A549 cells; note: nearly all actives have a fitted effect of over 30% in size
Lassa entry inh = blocks Lassa virus binding to or entry into cells; Lassa virus pseudotype entry inhibition, cell reporter; Potency, µM (highest dose often 37.9 µM), for inactives: at the top dose activity change, negative = inhibition, most hits filed as inhibitors; actives 1.2% (n = 300,000); AID 540256; calls by dose curve; tested in HEK293 cells; note: nearly all actives have a fitted effect of over 50% in size
MARV entry inh = blocks Marburg virus binding to or entry into cells; Marburg virus pseudotyped entry inhibition, cell reporter; Potency, µM (series often up to 37.8 µM), for inactives: at the top dose activity change, negative = inhibition, most hits filed as inhibitors; actives 1.8% (n = 300,000); calls by dose curve; tested in HEK293 cells
HCV inhibitor = inhibitors of hepatitis C virus infection; Potency, µM (top dose mostly 41.8 µM), inactives show at the highest dose activity change, negative = inhibition, most hits filed as inhibitors; actives 3.4% (n = 340,000); Huh7.5.1 HCVcc-Cre infection, luciferase reporter, 44 h; active = well fitted inhibition curve with a large enough effect; inconclusive = small, poorly fitted or top-dose-only effect, or another doubt; inactive = no such curve, though single readings can be large or run the other way
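Luciferase read-out (15 sec integration) after a 15 min room-temperature substrate step quantifies HCVcc-Cre infection. Cells, 1,000 per well, had compound added 4 h post-plating, then virus at ~0.5 moi, and were cultured 44 h.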
Vaccinia mCherry = vaccinia inhibition (mCherry reporter). Potency, µM (doses to about 36.5 µM), without a hit: top-dose activity change, negative = inhibition, actives largely listed as inhibitors. AID 720579. Vaccinia virus mCherry reporter infection, fluorescence. actives 0.63% (n = 310,000); calls by dose curve; tested in A549 cells; note: nearly all actives have a fitted effect of over 35% in size
The depositor's hits bear a star; i = inactive; ? = inconclusive; . = not tested or not shown; [ ] = remark or other dose. An excerpt weighted towards active compounds, which were near 5.3% of everything screened. % is set by controls: 0 for no effect and ±100 for the full control effect; potency is the fitted concentration of half-maximal effect.

SMILES	FMDV antiviral	Vaccinia Venus	Lassa entry inh	MARV entry inh	HCV inhibitor	Vaccinia mCherry
CCOc1ccc(CN2C(=O)c3ccccc3Sc3ccc(C(=O)NCCc4ccccc4)cc32)cc1	7%	-5%	?	?	.	-10%
C=CC1(O)C(OC)=CC2C(=O)C1C(c1ccccc1)C2C (stereo not given)	.	.	?	14%[14.2 µM]	.	.
Oc1ccccc1/C=N/Nc1cc(N2CCCC2)nc(N2CCCC2)n1	14%	?	?	2.3µM*	?	?
NC(=O)CC(NC(=O)Cc1ccc(Br)cc1)c1ccc(NCc2ccc(F)c(F)c2)c([N+](=O)[O-])c1 (stereo not given)	-24%	?	.	.	?	18µM*
CC(=O)c1ccc(Sc2nnnn2-c2ccccc2)c([N+](=O)[O-])c1	32µM*	-3%	-11%	?	?	-5%
CC1(C)Cc2c(ccc3ccccc23)/C(=C/C(=O)N2CCCCC2)N1	?	-19%	-9%	11µM*	?	.
CCc1cccc(C)c1NC(=O)Cn1cc2c(n1)CCCCC2	-26%	-7%	17%[46.1 µM]	-3%[46.1 µM]	.	-1%
CCN1CCN(S(=O)(=O)c2ccc(Cl)c(C(=O)Nc3ccccc3N3CCCCC3)c2)CC1	3%	-25%	?	11µM*	13µM*	-30%
CCC/C(=N/Nc1ccc(Cl)cc1)c1cnnc(-c2ccccc2)n1	-11%	.	-11%	?	14µM*	.
CCCCn1nc2cc(C(=O)NC3CCCc4ccccc43)ccc2c1OCC (stereo not given)	29%	-25%	.	.	1.8µM*	?
Nc1ccc(C(=O)N/N=C\c2cc(N=Nc3cccc4ccccc34)ccc2O)cc1	15%	.	?	16µM*	11µM*	.
COc1ccccc1NC(=O)C(=O)N/N=C/c1ccc([N+](=O)[O-])s1	-19%	.	.	.	-16%	.
O=S(=O)(c1ccc(F)cc1)N1CCC(n2c(C(F)(F)F)nc3cccnc32)CC1	4%	12%	3%[46.1 µM]	.	.	19%
COc1ccc2[nH]c3c(c2c1)CCN1C(=O)C(CC(=O)NCc2cccc(C(F)(F)F)c2)C[C@H](C(=O)N2CCCCC2)[C@@]31C (stereo not given in full)	-22%	?	.	-3%	11µM*	?
Cc1ccc(NC(=O)COC(=O)/C(=C/c2cccs2)c2cccs2)cc1S(=O)(=O)N(C)C	-17%	-10%	11µM*	?	?	-22%
O=C(NCCCc1ccccc1)c1nn(-c2ccccc2F)nc1CO	?	-16%	?	10%[46.1 µM]	.	-8%
CC(C)=CCc1c2c(c(O)c3c(=O)c4c(oc13)-c1cc(O)c(O)cc1OC4C=C(C)C)C=CC(C)(C)O2 (stereo not given)	?	?	.	.	23%	11µM*
CSc1ccc(C2Nc3ccccc3-c3cc(C)nn32)cc1 (stereo not given)	1%	.	19%	?	10µM*	.
Cc1ccccc1C(=O)N1CCC2CC1c1cc(-c3ccc(F)cc3)ccc12 (stereo not given)	32µM*	-26%	.	.	?	-3%
O=C(COc1ccccc1Cl)Nc1nc(-c2ccncc2)cs1	?	-11%	?	?	22µM*	-21%
O=C1c2cccc(OCC(=O)N3CCCc4ccccc43)c2CCN1Cc1cccnc1	28µM*	-29%	?	?	?	?
COc1cc(C(=O)COC(=O)c2cc([N+](=O)[O-])ccc2N2CCOCC2)ccc1OC(F)F	?	-23%	-25%	-45%	1.1µM*	-9%
CCCOc1ccc(C2NC(=S)NC(C)=C2C(=O)c2ccccc2)cc1OC (stereo not given)	-3%	.	-4%	15µM*	?	.
C=C1C=C(C(F)F)n2ncc(C(=O)NCc3ccc(F)cc3)c2N1	.	-8%	.	.	.	-19%
COc1ccc(C2CCCCC2SCC(=O)O)cc1OC (stereo not given)	-7%	-9%	.	.	.	-9%
SMILES	FMDV antiviral	Vaccinia Venus	Lassa entry inh	MARV entry inh	HCV inhibitor	Vaccinia mCherry
Cc1cc(C)cc(C(=O)OCC(=O)NCc2cccs2)c1	0%	.	-3%	-6%	22%	.
N=c1n(CC(=O)c2ccc(Br)cc2)c2ccccc2n1Cc1ccccc1	-12%	11µM*	.	.	?	?
C=CCCN(Cc1ccc(C)cc1)S(=O)(=O)C=C	.	.	0%[46.1 µM]	.	.	.
CCCn1nc(NC(=O)CC)c2cc3cccc(C)c3nc21	-2%	-27%	.	.	?	-19%
O=C(c1cc(COc2ccc3ncccc3c2)on1)N1CCCC(O)C1 (stereo not given)	-20%	-28%	-5%[46.1 µM]	-18%[46.1 µM]	?	-10%
Cc1ccc(OCCn2cnc3c2c(=O)n(C)c(=O)n3C)cc1	?	-15%	-14%	-15%[46.1 µM]	3.5µM*	i
CCOc1cccc(C(=O)N(Cc2ccc(C(C)C)cc2)C2CCS(=O)(=O)C2)c1 (stereo not given)	-10%	-15%	-18%[46.1 µM]	?	.	-15%
